The values below come from article PMC7819943, “Rice protein-binding microarrays: a tool to detect cis-acting elements near promoter regions in rice”.

Whole data set: some 68,000 sequences, median “fluorescence intensity (a.u.)” near 9,100, cut for the highest 2% near 16,000. The full list was thinned out, with the highest values kept by preference.

In this test the target is OsWRKY34 (Oryza sativa, UniProt Q0JBA9 1-250). The experiment in a line: protein-binding microarray (RPBM); PBS, 2% BSA, 51.3 ng/ul salmon testes DNA, 50 uM zinc acetate, 200 nM TF, 25 C, 1 h; high values mean tight binding. Conditions: protein: recombinant; tags: N-terminal polyhistidine and DsRed monomer fusion (pET32a); label: CyDye5-dUTP incorporated in the synthesized complementary strand; 3' TTTTT single-stranded linker to array surface; dsDNA, one strand shown. A digest of the protocol: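 Binding signal is reported as fluorescence intensity per feature (arbitrary units) from an Axon 4000B scanner. Incubation used 200 nM of each Ni–NTA-purified, N-terminally polyhistidine- and DsRed-fused transcription factor from E. coli BL21-CodonPlus on a double-stranded custom Agilent array for 1 h at 25 °C, with 50 µM zinc acetate in the buffer, followed by washing.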
OsWRKY34, sequence (Q0JBA9 entry or part of it): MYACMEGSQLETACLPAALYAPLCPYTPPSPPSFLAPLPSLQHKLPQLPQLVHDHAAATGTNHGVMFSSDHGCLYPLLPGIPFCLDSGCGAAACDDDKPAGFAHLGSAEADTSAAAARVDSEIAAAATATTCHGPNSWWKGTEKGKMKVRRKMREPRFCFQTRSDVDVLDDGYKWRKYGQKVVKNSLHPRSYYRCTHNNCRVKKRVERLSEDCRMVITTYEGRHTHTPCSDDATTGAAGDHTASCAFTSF
“AGGAGATGCGGTAGTTTTTTTGGTACTGCGTGCGGTGGGGCGGAGTCACCTAGTGCAG”: the binding signal was 8400 fluorescence intensity (a.u.). As to “GTTACTGCACATTGACCATCGCGTTACTGCACCGTTCTGCCGGAGTCACCTAGTGCAG”, the binding signal is 8940 fluorescence intensity (a.u.). “AGCTGGCTAAATCATATTTCCAAAGTCTCTCTCGTCTCTCCGGAGTCACCTAGTGCAG”: the binding signal was 8510 fluorescence intensity (a.u.).

On to “TCAGTGGACTCGGTTCTGTTTTTTTGTCACTCCACTGGCACGGAGTCACCTAGTGCAG”, for which the binding signal is 9610 fluorescence intensity (a.u.). In the case of “TTCTCTTTTATCTGTTTGCTTCCTATAAATTCTACGCGATCGGAGTCACCTAGTGCAG” it was 8480 fluorescence intensity (a.u.); in that of “TTGACGGAGCATCTATACCCGGTTTTGTAGTTCATGAACACGGAGTCACCTAGTGCAG”, 9100 fluorescence intensity (a.u.); in that of “AACATAAACACACATCATTTCCTGTCCCTTGCACGCTACGCGGAGTCACCTAGTGCAG”, 10000 fluorescence intensity (a.u.). In the case of “ATTTTCATTTGGTTGGTGTGGTTATCTCTTTTTTCATTTACGGAGTCACCTAGTGCAG”, the binding signal was 20700 fluorescence intensity (a.u.). As to “ATACGAGCCAAAGACCGTTGACAAGCTAGTCAACAGTCATCGGAGTCACCTAGTGCAG”, the binding signal is 8910 fluorescence intensity (a.u.). As to “GGTAGGATTGTACTTTTTTTTTTTTTGGGACGGAGGGGTACGGAGTCACCTAGTGCAG”, the binding signal was 10100 fluorescence intensity (a.u.). For “AATGGCTAGCGTATAATCTGTCTTGGAATCACTTTGCTGCCGGAGTCACCTAGTGCAG” the value was 8120 fluorescence intensity (a.u.). On to “ATACCGCCTATTTGCCACTCGTTTTTCTTCTCTTGGGCCGCGGAGTCACCTAGTGCAG”, for which the binding signal was 18700 fluorescence intensity (a.u.). “GGGTTGGTTCCTGCCTCTCGAGTCTCAGCAAGTGTGTCACCGGAGTCACCTAGTGCAG”: the binding signal is 11500 fluorescence intensity (a.u.). “TCCATTTCCCGCCGCCTCCCCTCTCGCGATCCATATCCATCGGAGTCACCTAGTGCAG”: the binding signal was 8050 fluorescence intensity (a.u.). In the case of “ATGGTTTTTCAGGGTTGGATTTATGTGTGGTCAGTTTAAACGGAGTCACCTAGTGCAG” it was 12000 fluorescence intensity (a.u.).

With “GATAGGGTTAGGGTTAGGGTTTTCCCTGGTCCGCATCTTCCGGAGTCACCTAGTGCAG”, the binding signal was 9320 fluorescence intensity (a.u.). In the case of “TTTTGCCATCTGGTAATCCCTCTACCACCAACAGCTACAACGGAGTCACCTAGTGCAG” it was 9220 fluorescence intensity (a.u.); in that of “GTTGTCTAGTGCTTGCTATTCTTCTACTAGTAGTATTATACGGAGTCACCTAGTGCAG”, 9570 fluorescence intensity (a.u.); in that of “ATAGTTGGTGTGTTTATGTAGACTTATTCTATTTTGACGTCGGAGTCACCTAGTGCAG”, 10400 fluorescence intensity (a.u.). As to “GGGGAGGAATTATGGACTATTTGGATGGGCTTTTTTTACTCGGAGTCACCTAGTGCAG”, the binding signal is 8030 fluorescence intensity (a.u.). In the case of “CAACGTTGACCCGGGTTGACCCACGGTTCTTCAACAAATGCGGAGTCACCTAGTGCAG”, the binding signal was 20700 fluorescence intensity (a.u.).

Regarding “CCACCAGCGATTTGGCCCGATCTCATCCCACCAGCGATTTCGGAGTCACCTAGTGCAG”, the binding signal was 8430 fluorescence intensity (a.u.).

As for “CGAATGGTCAAACATGTAGAAAAAAGTCAACGGTGTCATCCGGAGTCACCTAGTGCAG”, the binding signal is 16900 fluorescence intensity (a.u.). For “ATTTTTACCCTTCTCCTGTGTTTTTGTTGCTGTGATTCAACGGAGTCACCTAGTGCAG” the value was 8570 fluorescence intensity (a.u.); for “GGCGAGGCGAATGTGATGGGCTAAGTTTTGTCGTTGGCAACGGAGTCACCTAGTGCAG”, 8210 fluorescence intensity (a.u.). Regarding “TGTCTAGCTGCTCCGACCAGTCAACCGTTGAACGTTGACTCGGAGTCACCTAGTGCAG”, the binding signal is 14700 fluorescence intensity (a.u.). As to “CAAATGGAGGCCCCTTTTAGATACGCTTCCTGTTACTTTCCGGAGTCACCTAGTGCAG”, the binding signal is 8710 fluorescence intensity (a.u.). Regarding “GTACTCCCTCCATCCCTAAATGTTTGACGCCGTTGACTTTCGGAGTCACCTAGTGCAG”, the binding signal is 16000 fluorescence intensity (a.u.). Regarding “GATCTCATCCCGTCCCGTCATCTGCTTCCTCTCTCGGAACCGGAGTCACCTAGTGCAG”, the binding signal was 16900 fluorescence intensity (a.u.). On to “AGCTGGATTACCCTTTATACATTTTACTTTAATCTCTTTGCGGAGTCACCTAGTGCAG”, for which the binding signal is 10900 fluorescence intensity (a.u.). In the case of “TCTACTTTTCTCCACTCTTTTGCTATAGGGGCTGGGGTGGCGGAGTCACCTAGTGCAG” it was 14200 fluorescence intensity (a.u.); in that of “TCCTATCCCTACGAGCACTTCCGAAATATTGGACTGACATCGGAGTCACCTAGTGCAG”, 8370 fluorescence intensity (a.u.); in that of “TGGTGGTGGTGGTGGCTGTAGTGTGGAGGTGGTGGGGAGTCGGAGTCACCTAGTGCAG”, 16700 fluorescence intensity (a.u.).

Regarding “GGCGAAGTACTTCTTGGTGTTGTTGCTGCCGCTGCCGGCGCGGAGTCACCTAGTGCAG”, the binding signal was 8120 fluorescence intensity (a.u.). In the case of “TACTCCGTACAAATTTTCTTCTGGATCCCACCTCTGCTCTCGGAGTCACCTAGTGCAG”, the binding signal is 9050 fluorescence intensity (a.u.). In the case of “GGGCGGAGGCGGGGATCGCGGCGGGAGGGGTGGATCCATGCGGAGTCACCTAGTGCAG” it was 17400 fluorescence intensity (a.u.). Turning to “AGGATTCAATTTGGACTTTGGTGGAGGGGAGGGGCTGCTGCGGAGTCACCTAGTGCAG”, the binding signal is 22100 fluorescence intensity (a.u.). “AAAGATCGCTTTTTCCGTGGTAGGCTTCTCCATTTTATTTCGGAGTCACCTAGTGCAG”: the binding signal is 10700 fluorescence intensity (a.u.). On to “GGAGGTGGAAAATCTTTGTTTTTTTCCTGGTTACGATCTCCGGAGTCACCTAGTGCAG”, for which the binding signal is 9150 fluorescence intensity (a.u.).

For “GCTGTCGTCCCTGCTGTTCTTGGTGTGCTTCTTCACTGTCCGGAGTCACCTAGTGCAG”, the binding signal is 13600 fluorescence intensity (a.u.). For “GACGTATCATAGTCTCTGTTTAGATTTCTAGTACTATGATCGGAGTCACCTAGTGCAG”, the binding signal was 9340 fluorescence intensity (a.u.). Take “GTGGGTTTTTTTTTTTGGTTTGTTTCTTCCTCTGGCCATTCGGAGTCACCTAGTGCAG”: the binding signal is 19800 fluorescence intensity (a.u.).

Regarding “CTCTGCACGTTTCTTTCCCCTAACAAATACATGTACACACCGGAGTCACCTAGTGCAG”, the binding signal is 9590 fluorescence intensity (a.u.). In the case of “TTTGACACCGTTGACTTTTTTAAACATGTTTAACTGTTCGCGGAGTCACCTAGTGCAG”, the binding signal is 33900 fluorescence intensity (a.u.). On to “CTCCATCGCTTCGCTCTTCGCCGGATCTAGCACCGACGGTCGGAGTCACCTAGTGCAG”, for which the binding signal is 9000 fluorescence intensity (a.u.). On to “CAGGCGACCACCTCCAGCTCCGCGCCATCTCCATGTCATCCGGAGTCACCTAGTGCAG”, for which the binding signal is 10800 fluorescence intensity (a.u.). For “TATGCATCACCTCGTAATCCACAACTGACTTACCCTTTCTCGGAGTCACCTAGTGCAG”, the binding signal is 12300 fluorescence intensity (a.u.). In the case of “GCGGTGGAGAGTGGTGGGAGGTTGGGGAGAAGGCGGCGGCCGGAGTCACCTAGTGCAG” it was 14800 fluorescence intensity (a.u.); in that of “CGGGTAGGGTGGGGTGGGGCGGGGTGGGGTTGGCGGCGACCGGAGTCACCTAGTGCAG”, 39500 fluorescence intensity (a.u.); in that of “CTTGTGGATTTCGTTCGAGTTCTTGTGGTTTTGGATCGGGCGGAGTCACCTAGTGCAG”, 9590 fluorescence intensity (a.u.).

Regarding “TGCGTACACTCCTTTGAAACCCCATTGCTATGTAGACAATCGGAGTCACCTAGTGCAG”, the binding signal was 8020 fluorescence intensity (a.u.).

On to “AACCATAAAACATGTGATTCTTTTTTTTAACCAAAACTTACGGAGTCACCTAGTGCAG”, for which the binding signal was 8130 fluorescence intensity (a.u.).

As to “TGTAGCTTACTGCTTTGGTTTGGGCTGGTTGTGGATTGGACGGAGTCACCTAGTGCAG”, the binding signal was 11900 fluorescence intensity (a.u.). For “GGCCTCGTCTCCTACCTCGCCGACCCCGACCCCGACCACGCGGAGTCACCTAGTGCAG”, the binding signal is 8440 fluorescence intensity (a.u.).

Take “AGGCTACACTATTAAACTTGCTCTTCTCAAGCTACTTCAACGGAGTCACCTAGTGCAG”: the binding signal was 8190 fluorescence intensity (a.u.). On to “GAGGAGGTTGGGTTCTTGATCGGTGTCGGATTTTTGGTTGCGGAGTCACCTAGTGCAG”, for which the binding signal is 10800 fluorescence intensity (a.u.). “GTCAAATTTCTGTGCTCCATAAGATCTCTTCTCTTTTTTTCGGAGTCACCTAGTGCAG”: the binding signal was 16700 fluorescence intensity (a.u.). With “TACACCGTCCCAACCGGCTTTGTTTGACTTGTCCGACCAGCGGAGTCACCTAGTGCAG”, the binding signal is 8330 fluorescence intensity (a.u.). “GACTTACTTTATTGTCTACAGTACTTTAAGCACAACTTTTCGGAGTCACCTAGTGCAG”: the binding signal is 8360 fluorescence intensity (a.u.).

Take “TAAAACTAGTCATCCCTTCATTTTATATTATAAGTTGTTTCGGAGTCACCTAGTGCAG”: the binding signal is 8290 fluorescence intensity (a.u.).
